Laboratory results from PubChem BioAssay.
Calls of active or inactive are those of the source.

Columns and labels:
[1] = test system: PRMT1 (protein arginine N-methyltransferase 1); experiment: PRMT1 binders on small-molecule microarrays, primary screen, biochemical, small-molecule microarray, 635 nm fluorescence (AID 1088); conditions: small-molecule microarray binding, higher = more signal;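 further: binding of Prmt1 protein to compounds spotted on small-molecule microarray slides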
[2] = yeast growth modulation, basal conditions, primary screen, YJM789 clinical isolate, OD600, 24 h (AID 1089);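 further: growth of clinical yeast isolate S. cerevisiae YJM 789 seeded 1000 cells per well; test concentration not given here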; conditions: S. cerevisiae YJM789 growth, higher = more signal, called active from +8 up or from −8 down
[3] = fission yeast growth modulation, primary screen, strain 972, OD600, 24 h, no modulator (AID 1090);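 further: basal condition with compound alone and no growth modifier present; test concentration not given here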; conditions: S. pombe 972 growth, higher = more signal, called active from +8 up or from −8 down
[4] = S. cerevisiae growth modulation with rapamycin, primary screen, strain BY4716, OD600, 96 h (AID 1091); conditions: higher = more signal, called active from +8 up or from −8 down; further: test concentration not given here
[5] = molecular target: Torsin-1A-interacting protein 2 (Homo sapiens) (UniProt Q8NFQ8); experiment: LULL1 binders on small-molecule microarray, primary screen, cell lysate, human LULL1 lysate, 635/667 nm fluorescence (AID 1092); conditions: hLULL1 lysate binding, 635 nm fluorescence, higher = more signal;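 further: probe is lysate of COS7 cells overexpressing human LULL1; score merges per-feature 667 nm fluorescence with signal-to-noise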
[6] = E. coli growth modulation, two-sided OD650, primary screen, E. coli filamentation project, strain DRC41, 24 h (AID 1093); conditions: OD650, 24 h, higher = more signal, called active from +8 up or from −8 down;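 further: MC1000 strain lacking acrAB efflux and sulA so SOS filamentation is blocked; test concentration not given here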
[7] = small-molecule microarray binders of probe aLefty2, primary screen, biochemical, biotinylated probe, 635/667 nm fluorescence (AID 1094); conditions: higher = more signal;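 further: score merges spot fluorescence near 667 nm with spot signal-to-noise ratio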
[8] = test system: Noggin (protein binding on small-molecule microarray); experiment: Noggin binders on small-molecule microarray, primary screen, biochemical, 635/667 nm fluorescence (AID 1095); conditions: 635 nm fluorescence, higher = more signal;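 further: score merges 667 nm feature fluorescence with signal to noise over triplicate slides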
[9] = molecular target: Neurogenic locus notch homolog protein 3 (Homo sapiens) (UniProt Q9UM47); experiment: NOTCH3 binders on small-molecule microarray, primary screen, biochemical, 635/667 nm fluorescence (AID 1096); conditions: NOTCH3 binding, 635 nm fluorescence, higher = more signal
[10] = small-molecule microarray binders of probe aEGFR, primary screen, biochemical, biotinylated probe, 635/667 nm fluorescence (AID 1097); conditions: higher = more signal;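 further: probe is a biotinylated anti-EGFR antibody binding compounds printed on slides; score combines fluorescence near 667 nm and signal to noise of each spot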
[11] = test system: Plasmodium falciparum Sir2 (PF13_0152, Sir2A); experiment: pfSir2 binders on small-molecule microarrays, primary screen, biochemical, small-molecule microarray, 635 nm fluorescence (AID 1098); conditions: small-molecule microarray binding, fluorescence 635 nm; higher = more signal;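 further: score merges spot fluorescence intensity with its signal-to-noise ratio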
[12] = small-molecule microarray binders of probe aDKK1, primary screen, biochemical, biotinylated probe, 635/667 nm fluorescence (AID 1099); conditions: higher = more signal;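 further: score merges 667nm spot fluorescence with signal to noise across triplicate slides; reference of the scale not given here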
[13] = small-molecule microarray binders of probe aCHRDL2, primary screen, biochemical, biotinylated probe, 635/667 nm fluorescence (AID 1100); conditions: higher = more signal
[14] = splicing luciferase reporter signal modulators, primary screen, spliceosome inhibition project, cell-based, HEK293, splice +/- reporter (AID 1101); conditions: luminescence, 24 h, higher = more signal, called active from +8 up or from −8 down;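 further: HEK293 cells carrying a splicing-competent luciferase reporter gene; test concentration not given here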
[15] = molecular target: Fibroblast growth factor 10 (Homo sapiens) (UniProt O15520); experiment: FGF10 binders on small-molecule microarrays, primary screen, biochemical, small-molecule microarray, 635 nm fluorescence (AID 1102); conditions: FGF10 binding, fluorescence 635 nm, higher = more signal
[16] = test system: glycogen synthase kinase-3 (GSK3A per assay name; protocol says GSK3B); experiment: GSK3 binders on small-molecule microarrays, primary screen, biochemical, small-molecule microarray, 635 nm fluorescence, GSK3A (AID 1103); conditions: small-molecule microarray binding, fluorescence 635 nm; higher = more signal; further: the record names both GSK3A and GSK3B
[17] = molecular target: Epidermal growth factor receptor (Homo sapiens) (UniProt P00533); experiment: EGFR binders on small-molecule microarrays, primary screen, biochemical, small-molecule microarray, 635 nm fluorescence (AID 1104); conditions: EGFR binding, higher = more signal;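 further: score merges 667 nm emission intensity with spot signal to noise over triplicate slides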
[18] = molecular target: Follistatin-related protein 3 (Homo sapiens) (UniProt O95633); experiment: FSTL3 binders on small-molecule microarrays, primary screen, biochemical, small-molecule microarray, 635 nm fluorescence (AID 1105); conditions: FSTL3 binding, higher = more signal;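 further: score merges emission near 667 nm and signal to noise per printed spot across three slides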
[19] = molecular target: Dickkopf-related protein 1 (Homo sapiens) (UniProt O94907); experiment: DKK1 binders on small-molecule microarrays, primary screen, biochemical, small-molecule microarray, 635 nm fluorescence scan (AID 1106); conditions: DKK1 binding, higher = more signal;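 further: score merges emission near 667 nm with signal to noise over three replicate slides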
[20] = test system: Inhibin beta A chain (activin A); experiment: INHBA (activin A) binders on microarrays, primary screen, biochemical, small-molecule microarray, 635 nm fluorescence scan (AID 1107); conditions: small-molecule microarray binding, higher = more signal;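 further: mouse activin A protein probed at 4.33 µg/mL on printed slides; score merges bound-protein fluorescence near 667 nm with spot signal-to-noise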

Sequence of Follistatin-related protein 3 (Homo sapiens) (O95633 whole entry, looked up): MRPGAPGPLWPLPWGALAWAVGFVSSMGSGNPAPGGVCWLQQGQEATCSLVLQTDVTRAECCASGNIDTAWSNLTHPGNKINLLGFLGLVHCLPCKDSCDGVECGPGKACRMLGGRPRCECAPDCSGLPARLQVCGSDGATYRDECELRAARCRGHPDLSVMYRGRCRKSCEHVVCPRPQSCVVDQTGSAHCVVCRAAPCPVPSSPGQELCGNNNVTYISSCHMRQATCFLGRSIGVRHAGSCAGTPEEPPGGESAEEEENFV
Sequence of Epidermal growth factor receptor (Homo sapiens) (P00533 whole entry, looked up): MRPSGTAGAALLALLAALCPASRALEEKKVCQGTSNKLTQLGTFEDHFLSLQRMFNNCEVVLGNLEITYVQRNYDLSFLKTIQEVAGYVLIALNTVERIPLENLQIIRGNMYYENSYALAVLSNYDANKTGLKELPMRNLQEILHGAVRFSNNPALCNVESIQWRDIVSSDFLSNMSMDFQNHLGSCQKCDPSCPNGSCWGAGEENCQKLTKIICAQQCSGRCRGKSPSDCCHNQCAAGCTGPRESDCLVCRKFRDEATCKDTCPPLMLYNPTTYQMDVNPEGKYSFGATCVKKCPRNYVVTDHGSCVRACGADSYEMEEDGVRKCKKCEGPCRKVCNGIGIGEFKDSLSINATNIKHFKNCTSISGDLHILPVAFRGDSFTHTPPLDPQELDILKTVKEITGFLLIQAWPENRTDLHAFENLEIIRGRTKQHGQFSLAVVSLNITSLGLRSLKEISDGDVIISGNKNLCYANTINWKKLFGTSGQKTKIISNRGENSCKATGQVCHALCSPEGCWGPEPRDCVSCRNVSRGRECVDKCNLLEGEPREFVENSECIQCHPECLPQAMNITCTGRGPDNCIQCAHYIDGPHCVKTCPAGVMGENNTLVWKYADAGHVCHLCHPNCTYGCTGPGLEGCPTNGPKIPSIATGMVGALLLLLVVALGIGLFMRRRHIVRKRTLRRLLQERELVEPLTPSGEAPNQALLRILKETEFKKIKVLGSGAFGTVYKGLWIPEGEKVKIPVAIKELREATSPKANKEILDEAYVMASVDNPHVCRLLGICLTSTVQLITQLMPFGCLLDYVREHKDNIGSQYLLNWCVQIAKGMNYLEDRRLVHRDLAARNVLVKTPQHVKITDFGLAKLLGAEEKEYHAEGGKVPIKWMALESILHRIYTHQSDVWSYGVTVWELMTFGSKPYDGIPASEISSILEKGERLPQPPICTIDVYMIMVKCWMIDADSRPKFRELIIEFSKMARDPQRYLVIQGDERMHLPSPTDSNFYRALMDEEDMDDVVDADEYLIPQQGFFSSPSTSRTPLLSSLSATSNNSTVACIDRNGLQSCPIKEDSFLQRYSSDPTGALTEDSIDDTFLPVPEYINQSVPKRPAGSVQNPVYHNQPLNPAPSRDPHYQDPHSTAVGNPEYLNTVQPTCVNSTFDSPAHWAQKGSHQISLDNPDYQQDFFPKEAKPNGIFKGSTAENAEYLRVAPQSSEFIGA
Sequence of Torsin-1A-interacting protein 2 (Homo sapiens) (Q8NFQ8 whole entry, looked up): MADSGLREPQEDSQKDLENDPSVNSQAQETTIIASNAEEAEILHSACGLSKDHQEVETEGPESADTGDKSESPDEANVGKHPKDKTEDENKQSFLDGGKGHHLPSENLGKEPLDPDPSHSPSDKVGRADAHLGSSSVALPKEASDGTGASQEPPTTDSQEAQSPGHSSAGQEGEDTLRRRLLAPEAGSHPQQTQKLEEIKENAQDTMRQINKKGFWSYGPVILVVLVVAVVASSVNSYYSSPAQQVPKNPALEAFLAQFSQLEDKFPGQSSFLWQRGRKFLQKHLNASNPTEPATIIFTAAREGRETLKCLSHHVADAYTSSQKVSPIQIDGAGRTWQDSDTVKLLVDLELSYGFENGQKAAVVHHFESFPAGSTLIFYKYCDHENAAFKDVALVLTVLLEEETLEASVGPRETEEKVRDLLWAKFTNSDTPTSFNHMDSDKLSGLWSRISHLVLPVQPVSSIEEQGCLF
Sequence of Dickkopf-related protein 1 (Homo sapiens) (O94907 whole entry, looked up): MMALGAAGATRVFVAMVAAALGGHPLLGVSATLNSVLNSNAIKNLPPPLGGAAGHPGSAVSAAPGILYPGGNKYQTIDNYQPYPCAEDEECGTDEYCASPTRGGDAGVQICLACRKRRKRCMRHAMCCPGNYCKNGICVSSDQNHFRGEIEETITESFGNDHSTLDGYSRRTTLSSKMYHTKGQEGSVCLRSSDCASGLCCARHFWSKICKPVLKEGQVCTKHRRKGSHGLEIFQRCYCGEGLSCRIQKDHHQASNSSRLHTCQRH
Sequence of Fibroblast growth factor 10 (Homo sapiens) (O15520 whole entry, looked up): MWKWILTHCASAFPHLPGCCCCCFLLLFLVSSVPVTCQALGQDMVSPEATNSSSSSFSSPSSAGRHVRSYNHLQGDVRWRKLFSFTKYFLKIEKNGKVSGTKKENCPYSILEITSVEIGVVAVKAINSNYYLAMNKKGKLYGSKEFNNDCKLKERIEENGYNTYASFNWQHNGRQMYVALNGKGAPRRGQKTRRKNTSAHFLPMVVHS
Sequence of Neurogenic locus notch homolog protein 3 (Homo sapiens) (Q9UM47 whole entry, looked up): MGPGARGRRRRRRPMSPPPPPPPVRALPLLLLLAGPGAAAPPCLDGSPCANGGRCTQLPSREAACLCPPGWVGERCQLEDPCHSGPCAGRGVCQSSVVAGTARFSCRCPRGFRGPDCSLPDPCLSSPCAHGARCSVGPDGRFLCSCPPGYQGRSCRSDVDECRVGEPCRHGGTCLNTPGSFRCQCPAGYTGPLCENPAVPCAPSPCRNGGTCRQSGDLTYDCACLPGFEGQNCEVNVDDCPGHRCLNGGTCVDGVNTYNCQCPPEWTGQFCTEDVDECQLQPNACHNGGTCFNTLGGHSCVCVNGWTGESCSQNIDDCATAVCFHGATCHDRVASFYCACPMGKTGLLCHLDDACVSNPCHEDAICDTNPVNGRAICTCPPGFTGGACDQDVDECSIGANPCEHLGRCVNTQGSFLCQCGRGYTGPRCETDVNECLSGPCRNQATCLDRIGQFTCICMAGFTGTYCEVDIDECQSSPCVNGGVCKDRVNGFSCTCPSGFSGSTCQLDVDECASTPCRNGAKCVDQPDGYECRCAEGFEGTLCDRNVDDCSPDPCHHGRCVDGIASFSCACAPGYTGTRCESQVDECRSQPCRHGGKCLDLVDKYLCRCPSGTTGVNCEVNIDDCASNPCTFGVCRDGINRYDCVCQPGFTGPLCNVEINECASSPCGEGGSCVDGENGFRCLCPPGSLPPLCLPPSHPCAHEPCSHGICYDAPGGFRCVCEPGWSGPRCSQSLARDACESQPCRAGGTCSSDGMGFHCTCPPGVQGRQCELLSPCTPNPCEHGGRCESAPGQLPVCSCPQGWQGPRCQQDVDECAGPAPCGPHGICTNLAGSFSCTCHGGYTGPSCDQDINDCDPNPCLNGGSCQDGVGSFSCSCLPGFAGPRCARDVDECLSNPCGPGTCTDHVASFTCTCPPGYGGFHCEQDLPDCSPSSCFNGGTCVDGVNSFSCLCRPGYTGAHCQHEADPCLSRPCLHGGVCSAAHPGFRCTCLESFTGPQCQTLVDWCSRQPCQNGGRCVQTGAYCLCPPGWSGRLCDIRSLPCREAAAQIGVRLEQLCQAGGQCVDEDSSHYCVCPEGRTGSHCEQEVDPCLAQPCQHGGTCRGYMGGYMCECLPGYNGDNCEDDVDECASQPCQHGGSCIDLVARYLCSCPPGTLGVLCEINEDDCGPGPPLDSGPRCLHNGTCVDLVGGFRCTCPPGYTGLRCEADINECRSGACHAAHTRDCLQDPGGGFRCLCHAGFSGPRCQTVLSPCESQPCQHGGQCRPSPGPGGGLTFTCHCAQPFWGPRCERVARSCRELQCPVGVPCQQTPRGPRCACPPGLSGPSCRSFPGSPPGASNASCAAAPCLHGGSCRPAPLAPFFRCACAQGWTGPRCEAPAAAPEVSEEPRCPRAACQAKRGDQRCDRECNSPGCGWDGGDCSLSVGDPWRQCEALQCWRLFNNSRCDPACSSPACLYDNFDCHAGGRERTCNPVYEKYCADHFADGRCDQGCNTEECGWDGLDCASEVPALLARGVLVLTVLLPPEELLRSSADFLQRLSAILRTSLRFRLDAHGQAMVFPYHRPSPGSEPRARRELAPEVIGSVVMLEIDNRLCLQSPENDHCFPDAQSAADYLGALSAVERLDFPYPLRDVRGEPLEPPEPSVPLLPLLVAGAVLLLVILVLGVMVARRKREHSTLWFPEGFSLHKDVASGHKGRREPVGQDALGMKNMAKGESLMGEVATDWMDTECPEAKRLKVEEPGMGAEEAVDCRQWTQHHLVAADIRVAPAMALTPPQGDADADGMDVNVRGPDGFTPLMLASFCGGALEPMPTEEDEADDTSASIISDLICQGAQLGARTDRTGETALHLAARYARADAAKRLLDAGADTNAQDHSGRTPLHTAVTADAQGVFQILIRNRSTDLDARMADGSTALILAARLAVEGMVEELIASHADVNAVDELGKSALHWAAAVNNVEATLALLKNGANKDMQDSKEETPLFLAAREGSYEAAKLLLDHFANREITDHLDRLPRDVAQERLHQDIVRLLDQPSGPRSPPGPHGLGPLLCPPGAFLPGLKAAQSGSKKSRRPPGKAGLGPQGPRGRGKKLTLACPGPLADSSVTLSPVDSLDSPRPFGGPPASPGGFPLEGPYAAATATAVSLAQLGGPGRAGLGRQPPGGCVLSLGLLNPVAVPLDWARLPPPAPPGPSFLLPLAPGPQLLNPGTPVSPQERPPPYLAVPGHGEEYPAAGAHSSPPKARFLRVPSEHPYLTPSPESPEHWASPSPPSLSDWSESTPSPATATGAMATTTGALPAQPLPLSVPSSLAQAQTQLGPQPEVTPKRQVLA

| SMILES | composite z-score [1] | z-score [2] | z-score [3] | z-score [4] | composite z-score [5] | z-score [6] | composite z-score [7] | composite z-score [8] | composite z-score [9] | composite z-score [10] | composite z-score [11] | composite z-score [12] | composite z-score [13] | z-score [14] | composite z-score [15] | composite z-score [16] | composite z-score [17] | composite z-score [18] | composite z-score [19] | composite z-score [20] |
| --- | --- | --- | --- | --- | --- | --- | --- | --- | --- | --- | --- | --- | --- | --- | --- | --- | --- | --- | --- | --- |
| [N-]=[N+]=Nc1ccccc1[C@@H]1OC(c2ccc(OCCCO)cc2)=N[C@]1(CCS(=O)(=O)c1ccccc1)C(=O)NCC(O)CO (stereo not given in full) | 0.856 | 0.678 (inactive) | 0.636 (inactive) | 0.347 (inactive) | 3.1 | 0.679 (inactive) | -0.116 | 0.351 | 0.0354 | -0.147 | 1.73 | -0.181 | 0.72 | -0.633 (inactive) | -0.176 | 0.434 | -0.586 | -0.332 | -0.328 | 0.693 |
| CCOC(=O)C[C@H]1[C@H](OC(=O)Cc2ccc3c(c2)OCO3)[C@@H](NC(=O)Cc2ccc(OC)cc2)c2cc(OCCCO)ccc2N1C(=O)Cc1ccc(OC)cc1 | 0.433 | -0.449 (inactive) | 0.531 (inactive) | -0.495 (inactive) | 1.3 | 0.503 (inactive) | -0.0616 | -0.102 | 0.194 | -0.157 | 0.132 | -0.0514 | -0.178 | -2.07 (inactive) | 0.205 | 0.157 | -0.141 | 0.0597 | -0.141 | 0.177 |
| CN(C)CCCCNC(=O)[C@H]1C[C@H]2C(=O)N3CCC[C@H]3C(=O)N2[C@H]1c1cccc(OCCO)c1 | 1.1 | 0.752 (inactive) | 1.68 (inactive) | 0.751 (inactive) | 3.09 | -0.101 (inactive) | 0.0164 | 0.866 | 0.476 | -0.0968 | 1.67 | 0.0092 | 0.833 | -0.0803 (inactive) | 0.425 | 0.676 | -0.497 | -0.0327 | -0.0023 | 0.0098 |
| CN(C)CCCNC(=O)[C@@]1(C)c2ccccc2C(=O)N(Cc2ccc(OC(F)(F)F)cc2)[C@H]1c1ccc(CO)cc1 | 1.21 | -1.7 (inactive) | -1.93 (inactive) | -1.42 (inactive) | 1.53 | 0.649 (inactive) | 0.0239 | -0.552 | -0.0992 | -0.229 | 1.33 | -0.0469 | 0.63 | 0.399 (inactive) | -0.365 | -0.417 | -0.786 | -0.811 | -0.912 | 0.462 |
| N#Cc1ccc(C(O)C2C=CC3C(=O)NC(=O)C3N2Nc2ccc(Cl)cc2Cl)cc1 (stereo not given) | 0.156 | -2.93 (inactive) | -0.615 (inactive) | 0.448 (inactive) | 3.39 | -0.343 (inactive) | 0.103 | -0.185 | 0.559 | -0.0594 | 1.42 | 0.558 | 1.13 | 1.9 (inactive) | 0.599 | -0.344 | 0.0129 | -0.124 | -0.577 | 1.03 |
